Results published in PubChem BioAssay AID1159580 (chemical genetic matrix, 2015).
Several values for one entry are separate records, joined by “and”; a condition that tells them apart may be missing. Equal entries are not always repeated. Hit rate of the full screen: of about 5,500 compounds, about 2,000 (36%) were called active. Another 18% or so got no clear call; they are omitted. Rule as the data show it: active = normalized growth mostly below about 0.91 (no sharp cut-off); inconclusive = no clear call, values can overlap the other calls; inactive = mostly above about 0.92. This is one part of the list.

Experiment: chemical genetic growth profiling, strain panel (AID 1159580);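 also: tested at 20 µM; growth read once vehicle control cultures reached saturation at 30 °C; 1 = growth at the plate median or of vehicle wells; lower values mean less growth of the strain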
Conditions: S. cerevisiae deletion strains, growth OD

Measured: normalized growth

COc1c(O)cccc1O
inactive: locus YAL013W, strain DEP1, hits give low values 0.993 | locus YAL021C, strain ccr4, hits give low values 0.997 | locus YAL026C, strain drs2, hits give low values 1.04 | locus YAL030W, strain snc1, hits give low values 1.02 | locus YBL061C, strain skt5, hits give low values 1.02 | locus YBR009C, strain hhf1, hits give low values 1.01 | locus YBR021W, strain FUR4, hits give low values 1.04 | locus YBR023C, strain chs3, hits give low values 1.02 | locus YBR171W, strain sec66, hits give low values 1.03 | locus YBR229C, strain ROT2, hits give low values 1.01 | locus YBR231C, strain swc5, hits give low values 1.03 | locus YBR279W, strain paf1, hits give low values 1.02 | locus YCL011C, strain gbp2, hits give low values 1.04 | locus YCL016C, strain dcc1, hits give low values 1.02 | locus YCL029C, strain bik1, hits give low values 1.01 | locus YCL061C, strain MRC1, hits give low values 1.02 | locus YCL069W, strain vba3, hits give low values 1.03 | locus YCR088W, strain abp1, hits give low values 1.02 | locus YDL005C, strain med2, hits give low values 1.03 | locus YDL035C, strain GPR1, hits give low values 1.02 | locus YDL040C, strain nat1, hits give low values 1.01 | locus YDL074C, strain BRE1, hits give low values 1.09 | locus YDL101C, strain DUN1, hits give low values 1.01 | locus YDL134C, strain PPH21, hits give low values 1.06 | locus YDL185W, strain tfp1, hits give low values 1.02 | locus YDL192W, strain arf1, hits give low values 1.04 | locus YDR001C, strain nth1, hits give low values 1.02 | locus YDR069C, strain doa4, hits give low values 1.02 | locus YDR101C, strain arx1, hits give low values 1 | locus YDR137W, strain rgp1, hits give low values 1.04 | locus YDR150W, strain NUM1, hits give low values 0.999 | locus YDR159W, strain sac3, hits give low values 1.02 | locus YDR162C, strain NBP2, hits give low values 1.03 | locus YDR195W, strain ref2 1.02 | locus YDR297W, strain sur2, hits give low values 1.05 | locus YDR318W, strain mcm21, hits give low values 1.03 | locus YDR334W, strain swr1, hits give low values 1.03 | locus YDR335W, strain msn5, hits give low values 1.03 | locus YDR388W, hits give low values 0.996 | locus YDR392W, strain spt3, hits give low values 1.02 | locus YDR502C, strain sam2, hits give low values 1.03 | locus YEL003W, strain gim4, hits give low values 1.02 | locus YEL037C, strain rad23, hits give low values 1.02 | locus YEL061C, strain CIN8 (second series), hits give low values 1.02 | locus YEL061C, strain CIN8, hits give low values 0.973 | locus YER015W, strain faa2, hits give low values 1.02 | locus YER016W, strain bim1, hits give low values 1.02 | locus YER110C, hits give low values 1.02 | locus YER111C, strain swi4, hits give low values 1.02 | locus YER155C, strain BEM2 (second series), hits give low values 1.01 | locus YER155C, strain BEM2, hits give low values 0.997 | locus YER167W, strain BCK2, hits give low values 0.98 | locus YFR010W, strain ubp6, hits give low values 1.03 | locus YGL078C, strain dbp3, hits give low values 1.04 | locus YGL086W, strain mad1, hits give low values 1.03 | locus YGL167C, strain pmr1, hits give low values 1.03 | locus YGL173C, strain kem1, hits give low values 1.02 | locus YGL227W, strain vid30, hits give low values 1.02 | locus YGL240W, strain doc1, hits give low values 1.02 | locus YGL248W, strain PDE1, hits give low values 1.04 | locus YGL253W, strain hxk2, hits give low values 1.05 | locus YGR135W, strain pre9, hits give low values 1.04 | locus YGR252W, strain gcn5, hits give low values 1.13 | locus YHR013C, strain ard1, hits give low values 1.04 | locus YHR027C, strain rpn1, hits give low values 1.02 | locus YHR030C, strain SLT2, hits give low values 1.01 and 1.06 | locus YHR079C, strain IRE1 (second series), hits give low values 1.01 | locus YHR079C, strain IRE1, hits give low values 1.05 | locus YHR094C, strain hxt1, hits give low values 1.01 | locus YHR129C, strain ARP1, hits give low values 0.99 | locus YHR142W, strain chs7, hits give low values 1.07 | locus YHR200W, strain rpn10, hits give low values 1.02 | locus YIL066C, strain RNR3, hits give low values 1.01 | locus YIL073C, strain SPO22, hits give low values 1.14 | locus YIL125W, strain kgd1, hits give low values 1 | locus YIR030C, strain dcg1, hits give low values 1.02 | locus YJL092W, strain hpr5, hits give low values 1.02 | locus YJL095W, strain BCK1 (second series), hits give low values 1.02 | locus YJL095W, strain BCK1, hits give low values 1.11 and 1.04 | locus YJL115W, strain asf1, hits give low values 1.04 | locus YJL129C, strain trk1, hits give low values 1.06 | locus YJL134W, strain LCB3, hits give low values 0.999 | locus YJL154C, strain vps35, hits give low values 1.02 | locus YJL164C, strain tpk1, hits give low values 1.02 | locus YJL166W, strain qcr8, hits give low values 1.03 | locus YJL168C, strain set2, hits give low values 1.01 | locus YJL187C, strain SWE1 (second series), hits give low values 1.03
